Data on 40 compounds can be found in PubChem BioAssay (NCATS).

Inconclusive results are not listed. Activity calls are given as the source filed them. The call rests on the fitted dose curve; in most records, active means well fitted inhibition curve with a large enough effect; inconclusive means small, poorly fitted or top-dose-only effect; inactive means flat fitted curve, though single readings scatter.

Calcium and integrin-binding protein 1 (Homo sapiens), sequence (Q99828 whole entry, looked up): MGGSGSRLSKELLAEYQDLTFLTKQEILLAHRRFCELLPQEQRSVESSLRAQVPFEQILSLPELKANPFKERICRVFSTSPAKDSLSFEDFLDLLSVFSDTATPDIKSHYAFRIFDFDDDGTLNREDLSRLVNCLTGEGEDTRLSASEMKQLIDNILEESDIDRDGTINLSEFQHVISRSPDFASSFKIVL

For this assay, the target named is Calcium and integrin-binding protein 1 (Homo sapiens) (UniProt Q99828). As to the kind of experiment: Primary qHTS for Identification of Calcium Integrin Binding Protein 1 (CIB1) Competitor (AID 1508620). Further: top concentration of the series differs between compounds. The conditions noted are these: CIB1-GST / FITC-alphaIIb peptide fluorescence polarization; series mostly up to 114 µM. An outline of the steps:
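Fluorescence polarization competition: GST-tagged CIB1 (1 uM final) preincubated with compound 15 min at room temperature, then FITC-labelled alphaIIb peptide (100 nM final) added. After 15 min at room temperature, polarization read at Ex 480/Em 540.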
In general terms: In qHTS, concentration-response curves come from the screen itself.
With `C[n+]1cc(P(=S)(c2ccccc2)c2ccccc2)n2ccccc21`, the result was inactive.

Regarding `CN1CC[C@@]2(C)c3cc(O)ccc3N(C)C2O1` (stereo not given in full), the result was inactive. To `COc1cccc(CNc2ccc(S(=O)(=O)Nc3nccs3)cc2)c1OC` belongs “inactive”; to `N#Cc1c(-c2cccc(-c3no[n+]([O-])c3C#N)c2)no[n+]1[O-]`, “inactive”.

As to `O=S(=O)(Nc1cccc2ccncc12)c1ccc(NCc2cccc(Cl)c2O)cc1`, the result was inactive. Then `Cc1nn2c(=O)cc(N3CCNCC3)nc2s1`, with “inactive”; and `CCOc1ccc(CCNC(=O)c2cc3cnccc3n2Cc2cccc(C)c2)cc1OCC`, with “inactive”; and `CCOc1ccc(CCNC(=O)c2cc3sccc3n2Cc2ccc(F)cc2F)cc1OCC`, with “inactive”. To `Cn1cc(Cl)c(C2N=C(Nc3nc4ccccc4o3)NC3=C2C(=O)CCC3)n1` (stereo not given) belongs “inactive”; to `CCc1nn2c(=O)c(F)c(N3CCNCC3)nc2s1`, “inactive”.

For the compound `Cc1cc(-c2nnc3n2CCCCC3)c(C)n1-c1ccc(C(C)(C)C)cc1`, the result was inactive. With `S=P(c1ccccc1)(c1ccccc1)c1c[nH]c2ccccc12`, the outcome was inactive. Then `O=C1CCCC2=C1C(c1[nH]ncc1Cl)N=C(Nc1nc3ccc(F)cc3o1)N2` (stereo not given), with “inactive”. Take `N#Cc1nc(-c2cccc3ccccc23)oc1NCc1ccccc1`: the outcome was inactive.

For `CCOc1ccc(CCNC(=O)c2ccc(Oc3ccccc3)cc2)cc1OCC`, the result was inactive. Then `CCc1nn2c(=O)c(C)c(N3CCNCC3)nc2s1`, with “inactive”; and `Cc1cc(-c2nnc3n2CCCCC3)c(C)n1-c1cccnc1`, with “inactive”.

As for `CCOc1ccc(CCNC(=O)c2cc3cccnc3n2Cc2cccc(C)c2)cc1OCC`, the outcome was inactive. Then `O=C(O)c1ccc(O)c2ncc(N3CCCNCC3)cc12`, with “inactive”. To `CCOc1ccc(CCNC(=O)c2cc3cnccc3n2Cc2cccc(C)n2)cc1OCC` belongs “inactive”. For `Cc1cc(C)c(OP(=O)(OCc2c(-c3ccccc3)no[n+]2[O-])Oc2c(C)cc(C)cc2C)c(C)c1`, the result was inactive. Then `CCOc1ccc(CCNC(=O)c2ccccc2)cc1OCC`, with “inactive”; and `CN1CCN(c2cnc3c(O)ccc(C(=O)O)c3c2)CC1`, with “inactive”; and `O=S(=O)(Nc1ccc(-c2ccccc2)cc1)c1ccc(NCc2cccc(Cl)c2O)cc1`, with “inactive”. Then `Cc1[nH]c2ccccc2c1P(=S)(c1ccccc1)c1ccccc1`, with “inactive”; and `CC1=C(C(=O)Nc2nccs2)C(c2ccccc2Br)N=C(Nc2nc3ccccc3o2)N1` (stereo not given), with “inactive”; and `CCOc1ccc(CCNC(=O)c2cc3ccccc3n2CCN2CCOCC2)cc1OCC`, with “inactive”. As to `S=P(c1ccccc1)(c1ccccc1)c1c[n+](Cc2ccccc2)c2ccccn12`, the outcome was inactive. Then `Oc1cccc2cc(N3CCNCC3)cnc12`, with “inactive”; and `COC(=O)c1nc(-c2cccc3ccccc23)oc1OC`, with “inactive”. In the case of `CCc1nn2c(=O)cc(N3CCN(C)CC3)nc2s1`, the result was inactive.

Regarding `Cc1ccccc1C(=O)N1CCc2cc(N3CCC(NC(=O)Cc4ccccc4)C3)ccc21` (stereo not given), the result was inactive. Take `Cc1cccc2nc(NC3=NC(c4[nH]ncc4Cl)C4=C(CCCC4=O)N3)oc12` (stereo not given): the outcome was inactive. As for `O=C(Nc1ncc(Cc2ccc(C(F)(F)F)cc2)s1)c1cnc(-c2ccccc2)o1`, the result was inactive. To `S=P(c1ccccc1)(c1ccccc1)c1c(-c2ccccc2)[nH]c2ccccc12` belongs “inactive”; to `Cc1c(P(=S)(c2ccccc2)c2ccccc2)[n+]2ccccc2n1C`, “inactive”. Then `Cc1cccc(-n2cnc3cc(C(=O)N4CCCC(C)C4)ccc32)c1` (stereo not given), with “inactive”. Then `COc1cccc(CNc2ccc(S(=O)(=O)Nc3ccc4ccccc4c3)cc2)c1O`, with “inactive”; and `CCOc1ccc(CCNC(=O)c2cc3ccccc3n2Cc2cccc(C)n2)cc1OCC`, with “inactive”; and `Cc1nc2ccccn2c1P(=S)(c1ccccc1)c1ccccc1`, with “inactive”.
